Bioassay records (PubChem)
Compounds with a hit are over-represented: about 14% of the library has one in this group of screens.
A350 fluor – qHTS Assay for Spectroscopic Profiling in A350 Spectral Region. Compound autofluorescence, 340/450 nm, Alexa 350 dye-equivalents; stronger effect = higher value. max dye-equivalent concentration, M. 59,000 tested, 11% active. AID 590, 2007; in the data active = max dye-equivalent concentration above about 10 nM; inconclusive = mostly about 1.1 nM to 9.6 nM
HADH2 inh – qHTS Assay for Inhibitors of HADH2 (Hydroxyacyl-Coenzyme A Dehydrogenase, Type II); 3-hydroxyacyl-CoA dehydrogenase type-2 (Homo sapiens), Q99714; recombinant HADH2, NADH fluorescence, beta-hydroxybutyryl-CoA; Potency, µM (series often up to 57.1 µM), usual class: inhibitors; 73,000 tested, 3.4% active; note: nearly all actives have a fitted effect of over 60% in size
Target sequence (Q99714 whole entry, looked up, one chain of several): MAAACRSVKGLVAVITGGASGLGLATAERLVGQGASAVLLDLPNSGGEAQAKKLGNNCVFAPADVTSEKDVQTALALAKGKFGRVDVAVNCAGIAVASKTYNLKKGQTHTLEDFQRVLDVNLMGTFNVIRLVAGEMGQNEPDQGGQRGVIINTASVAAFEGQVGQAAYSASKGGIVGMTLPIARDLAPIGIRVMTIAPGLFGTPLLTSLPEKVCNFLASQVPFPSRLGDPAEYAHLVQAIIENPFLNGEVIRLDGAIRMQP
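E. coli-expressed His-tagged HADH2 tested at 20 nM in alkaline Tris buffer (pH 9.0); oxidation of 90 uM beta-hydroxybutyryl-CoA with 1 mM NAD+ tracked fluorimetrically for 4 min.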
4-MU autofl – qHTS Assay for Spectroscopic Profiling in 4-MU Spectral Region. compound autofluorescence, 340/450 nm, 4-MU equivalents; stronger effect = higher value. max dye-equivalent concentration, M. 59,000 tested, 11% active. AID 589, 2007; in the data active = max dye-equivalent concentration above about 10 nM; inconclusive = mostly about 1.1 nM to 9.6 nM
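Compounds in 100 mM Tris, pH 8.0, sat 15 min at room temperature before fluorescence was read at 340 nm excitation/450 nm emission; a per-plate six-point 4-MU standard curve converted signals to dye-equivalent concentration at each compound concentration.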
AID923 – qHTS Assay for Allosteric/Competitive Inhibitors of Caspase-1: Spectroscopic Profiling in AFC Spectral Region | compound fluorescence, AFC spectral region (405/520 nm) | Potency, µM (highest dose often 57.5 µM), usual class: activators | 75,000 tested, 1.1% active | AID 923, 2007
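Baseline compound fluorescence (AFC region, 405 nm ex/520 nm em) taken from the intercept of kinetic reads with 50 nM caspase-1 and 5 uM Ac-WEHD-AFC; normalized to an on-plate AFC standard curve; compounds titrated up to 57 uM.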
HSD17B inhib – qHTS Assay for Inhibitors of HSD17B4, hydroxysteroid (17-beta) dehydrogenase 4; recombinant HSD17B10, NADH fluorescence kinetic; 75,000 tested, 7.6% active; Potency, µM (highest dose often 57.1 µM), most hits filed as inhibitors; AID 893, 2007;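 note: the protocol describes HADH2 (HSD17B10) and not the HSD17B4 of the title; nearly all actives have a fitted effect of over 70% in size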
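His-tagged E. coli-expressed HADH2 at 20 nM in 100 mM Tris-HCl pH 9.0 with 0.01 % Tween-20, preincubated 15 min with compound at room temperature. Reaction with 1 mM NAD+ and 90 uM beta-hydroxybutyryl coenzyme A; NADH fluorescence (360/450 nm) read kinetically over 4 min, last minus first point.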
CRE-bla Fsk – Cell signaling CRE-BLA (Fsk stim) | CHO CRE-bla reporter (cAMP response element driving beta-lactamase), forskolin EC10, beta-lactamase ratio | Potency, µM (top dose mostly 38.2 µM), actives largely listed as activators | 71,000 tested, 2.5% active | AID 662, 2007; active = well fitted activation curve with a large enough effect in the signal ratio, with a control signal flat, not every such curve was filed as active; inconclusive = small, poorly fitted or top-dose-only effect, or effect the other way, or a change in a side signal; the % refers to the signal ratio
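Cells were plated overnight at 37 °C, exposed to compound titrations plus EC10 NKH 477 for 3 h, then given CCF4 dye for 2 h at room temperature. Blue/green (460/530 nm) ratio was converted to %Activity and AC50 values calculated.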
Each line names hits and unclear results; the compound was inactive in the other large screens. Unless noted, calls come from the whole dose curve; as a rule, active = well fitted curve in the direction sought with a large enough effect; inconclusive = small, poorly fitted or top-dose-only effect, or another doubt; inactive = no such curve, though single readings can be large; an effect the other way counts as inactive or inconclusive.

CCC[C@@H]1C[C@@]1(CCC)C(NP(=O)(c1ccccc1)c1ccccc1)c1ccc(Cl)cc1 (stereo partly specified)	HSD17B inhib inconclusive (no result: A350 fluor, 4-MU autofl)
COc1cccc(-c2cc(C(F)(F)F)nc(NCc3ccco3)n2)c1	A350 fluor inconclusive, 4-MU autofl inconclusive, HSD17B inhib 25µM
Cc1cc(C)n(-c2nc3ccccc3nc2N2CCN(S(=O)(=O)c3ccc(F)c(C)c3)CC2)n1	A350 fluor 9.5e-08M, HADH2 inh inconclusive, 4-MU autofl 9e-08M
CCC[C@@H]1C[C@@]1(CCC)C(NC(=O)c1ccco1)c1ccc(Cl)cc1 (stereo partly specified)	none (no result: A350 fluor, 4-MU autofl)
Cc1oc(-c2nc3ccccc3n2C)cc1C(=O)c1ccccc1	CRE-bla Fsk inconclusive
COC(=O)c1ccccc1NC(=O)c1noc2c1CCC2	HADH2 inh 15.8µM, HSD17B inhib 25.1µM, CRE-bla Fsk inconclusive
CC(C)(C)[C@@]1(O)CCN2C[C@@H]3c4ccccc4CCc4cccc(c43)[C@@H]2C1	CRE-bla Fsk inconclusive
CCCc1nc(N)c(C#N)c(N)c1C#N	CRE-bla Fsk 5µM
O=C(NCc1ccco1)c1ccc2c(=O)n(CCC3=CCCCC3)c(=O)[nH]c2c1	HSD17B inhib 32µM, CRE-bla Fsk inconclusive
CCc1nnc(NC(=O)CSc2nnc(CNc3ccc(Cl)cc3)o2)s1	A350 fluor 2.05e-08M, 4-MU autofl 1.73e-08M
CCCc1nnc(SCc2ccc(OC)cc2)n1N	A350 fluor 3.21e-08M, HADH2 inh 31.6µM, 4-MU autofl 3.34e-08M, HSD17B inhib 31.6µM
COC(=O)C1OC(=O)C2OC23[C@]2(C)C(OC(C)=O)CC4C(C)(C)C(=O)CC[C@]4(C)C2CC[C@@]13C (stereo partly specified)	none (no result: A350 fluor, HADH2 inh, 4-MU autofl, CRE-bla Fsk)
COc1ccc(C[C@@](C)(N)C(=O)O)cc1OC	A350 fluor inconclusive, HADH2 inh inconclusive
c1ccc2c(-n3ccnc3)nc(-c3ccoc3)nc2c1	HADH2 inh inconclusive, HSD17B inhib inconclusive, CRE-bla Fsk 3.2µM
C=CCn1c(SCc2nc3ccccc3[nH]2)nnc1-c1ccncc1	A350 fluor 1.5e-08M, 4-MU autofl 1.2e-08M, HSD17B inhib inconclusive, CRE-bla Fsk inconclusive
C=CCNc1nc(NCc2ccco2)nc(OCC)n1	CRE-bla Fsk inconclusive
COC(=O)C1CC1C(NC(=O)[C@H]1CCCCN1)c1ccccc1 (stereo partly specified)	none (no result: A350 fluor, 4-MU autofl)
Oc1c(Cl)cc(CN(Cc2cc(Cl)c(O)c(Cl)c2)C2CCCCC2)cc1Cl	none
COC(=O)CCCOc1ccc(Cl)cc1Cl	none (no result: A350 fluor, HADH2 inh, 4-MU autofl, CRE-bla Fsk)
COc1ccc(-c2nnc(CSc3nc4ccccc4c(=O)n3CC3CCCO3)o2)cc1OC (stereo unspecified)	CRE-bla Fsk inconclusive
Cc1cc(N2CCN(C(=O)c3ccco3)CC2)nc(-c2ccccc2)n1	A350 fluor 1.1e-08M, 4-MU autofl 1.1e-08M
COc1ccc2nc(SCC(=O)O)nc(C)c2c1	A350 fluor 6e-07M, 4-MU autofl 5.4e-07M (no result: HADH2 inh, AID923, HSD17B inhib, CRE-bla Fsk)
c1ccc2c(N3CCOCC3)nc(-c3ccoc3)nc2c1	A350 fluor inconclusive, CRE-bla Fsk 5µM
Cc1cc(N)n2nc(-c3ccccc3)cc2n1	none (no result: A350 fluor, 4-MU autofl)
C[C@@H]1/C(=N/O)CC2C[C@@H]1C2(C)C	none (no result: A350 fluor, HADH2 inh, 4-MU autofl, CRE-bla Fsk)
O=C(c1csnn1)N1CCC2(CC1)CCN(C(c1ccccc1)c1ccccc1)CC2	none
CSc1nnc2n(C3CCCCC3)c(=O)c3c4c(sc3n12)CCCC4	none (no result: HADH2 inh, AID923, HSD17B inhib, CRE-bla Fsk)
